Among the data in ChEMBL document CHEMBL2218924, “A broad activity screen in support of a chemogenomic map for kinase signalling research and drug discovery” (Biochem J, 2013) are residual activity values, retold here.

Test [1] addresses Serine/threonine-protein kinase WNK3 (Homo sapiens) (UniProt Q9BYP7). To be noted: at 10 µM.
In test [2] the target is RAF proto-oncogene serine/threonine-protein kinase (Homo sapiens) (UniProt P04049). To be noted: at 1 µM.
The target is the same in test [3]. To be noted: at 10 µM.
For test [4], the target named is Serine/threonine-protein kinase mTOR (Homo sapiens) (UniProt P42345). To be noted: at 1 µM.
For test [5] the target is unchanged. To be noted: at 10 µM.
Test [6] addresses Tyrosine-protein kinase Yes (Homo sapiens) (UniProt P07947). To be noted: at 1 µM.
For test [7] the target is unchanged. To be noted: at 10 µM.
Test [8] deals with T1, Tyrosine-protein kinase ZAP-70 (Homo sapiens) (UniProt P43403).
T1 sequence (whole entry): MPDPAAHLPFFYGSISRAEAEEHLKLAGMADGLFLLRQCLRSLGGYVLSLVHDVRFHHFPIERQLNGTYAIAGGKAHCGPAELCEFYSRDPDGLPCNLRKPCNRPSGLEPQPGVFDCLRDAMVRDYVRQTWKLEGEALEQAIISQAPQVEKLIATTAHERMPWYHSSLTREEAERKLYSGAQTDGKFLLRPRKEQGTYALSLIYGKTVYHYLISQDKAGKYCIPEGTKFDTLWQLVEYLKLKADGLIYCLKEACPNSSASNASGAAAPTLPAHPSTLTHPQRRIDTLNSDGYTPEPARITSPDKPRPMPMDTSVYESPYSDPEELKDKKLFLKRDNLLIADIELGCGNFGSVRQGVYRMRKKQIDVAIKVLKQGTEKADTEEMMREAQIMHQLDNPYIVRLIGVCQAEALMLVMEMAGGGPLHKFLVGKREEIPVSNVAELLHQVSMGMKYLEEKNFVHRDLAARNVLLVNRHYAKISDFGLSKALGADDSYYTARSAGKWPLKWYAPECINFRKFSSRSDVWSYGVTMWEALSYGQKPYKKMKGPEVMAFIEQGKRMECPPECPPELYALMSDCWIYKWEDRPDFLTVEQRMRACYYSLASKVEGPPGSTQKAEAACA
To be noted: at 1 µM.

Test [9] concerns the target Death-associated protein kinase 3 (Homo sapiens) (UniProt O43293). To be noted: at 1 µM.
For test [10] the target is unchanged. To be noted: at 10 µM.
In test [11] the target is Mast/stem cell growth factor receptor Kit (Homo sapiens) (UniProt P10721). To be noted: at 1 µM.
Test [12] has the same target. To be noted: at 10 µM.
The target in test [13] is Proto-oncogene tyrosine-protein kinase Src (Homo sapiens) (UniProt P12931). To be noted: at 1 µM.
Test [14] shares this target. To be noted: at 10 µM.
The target in test [15] is Serine/threonine-protein kinase WNK2 (Homo sapiens) (UniProt Q9Y3S1). To be noted: at 10 µM.
Test [16] has as its target T2, Eukaryotic elongation factor 2 kinase (Homo sapiens) (UniProt O00418).
T2 sequence (whole entry): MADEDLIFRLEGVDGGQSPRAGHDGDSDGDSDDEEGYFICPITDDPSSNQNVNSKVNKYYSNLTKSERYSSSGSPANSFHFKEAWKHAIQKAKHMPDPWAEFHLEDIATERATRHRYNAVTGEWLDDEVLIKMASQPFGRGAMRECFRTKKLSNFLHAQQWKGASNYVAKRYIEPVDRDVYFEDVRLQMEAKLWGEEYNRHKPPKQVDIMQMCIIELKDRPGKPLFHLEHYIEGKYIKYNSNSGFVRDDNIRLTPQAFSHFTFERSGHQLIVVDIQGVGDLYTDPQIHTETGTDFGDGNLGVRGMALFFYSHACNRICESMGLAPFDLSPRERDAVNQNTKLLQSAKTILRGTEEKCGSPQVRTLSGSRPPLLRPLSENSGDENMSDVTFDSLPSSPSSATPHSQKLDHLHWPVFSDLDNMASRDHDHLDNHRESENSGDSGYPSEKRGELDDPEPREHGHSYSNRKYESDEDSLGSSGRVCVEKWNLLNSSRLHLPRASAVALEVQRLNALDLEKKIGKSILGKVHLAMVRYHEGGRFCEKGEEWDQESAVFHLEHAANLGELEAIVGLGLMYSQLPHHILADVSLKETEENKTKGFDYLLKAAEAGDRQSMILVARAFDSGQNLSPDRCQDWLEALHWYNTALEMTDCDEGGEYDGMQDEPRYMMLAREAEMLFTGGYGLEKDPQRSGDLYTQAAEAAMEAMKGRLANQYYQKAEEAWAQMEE
To be noted: at 10 µM.

The target of test [17] is Serine/threonine-protein kinase mTOR (Homo sapiens) (UniProt P42345). To be noted: at 1 µM. The source holds these as a separate data set.
Test [18] shares this target. To be noted: at 10 µM. This is another data set of the same source.
Test [19] has as its target Serine/threonine-protein kinase WNK3 (Homo sapiens) (UniProt Q9BYP7). To be noted: at 1 µM.

Serine/threonine-protein kinase WNK2 (Homo sapiens), sequence (Q9Y3S1 whole entry): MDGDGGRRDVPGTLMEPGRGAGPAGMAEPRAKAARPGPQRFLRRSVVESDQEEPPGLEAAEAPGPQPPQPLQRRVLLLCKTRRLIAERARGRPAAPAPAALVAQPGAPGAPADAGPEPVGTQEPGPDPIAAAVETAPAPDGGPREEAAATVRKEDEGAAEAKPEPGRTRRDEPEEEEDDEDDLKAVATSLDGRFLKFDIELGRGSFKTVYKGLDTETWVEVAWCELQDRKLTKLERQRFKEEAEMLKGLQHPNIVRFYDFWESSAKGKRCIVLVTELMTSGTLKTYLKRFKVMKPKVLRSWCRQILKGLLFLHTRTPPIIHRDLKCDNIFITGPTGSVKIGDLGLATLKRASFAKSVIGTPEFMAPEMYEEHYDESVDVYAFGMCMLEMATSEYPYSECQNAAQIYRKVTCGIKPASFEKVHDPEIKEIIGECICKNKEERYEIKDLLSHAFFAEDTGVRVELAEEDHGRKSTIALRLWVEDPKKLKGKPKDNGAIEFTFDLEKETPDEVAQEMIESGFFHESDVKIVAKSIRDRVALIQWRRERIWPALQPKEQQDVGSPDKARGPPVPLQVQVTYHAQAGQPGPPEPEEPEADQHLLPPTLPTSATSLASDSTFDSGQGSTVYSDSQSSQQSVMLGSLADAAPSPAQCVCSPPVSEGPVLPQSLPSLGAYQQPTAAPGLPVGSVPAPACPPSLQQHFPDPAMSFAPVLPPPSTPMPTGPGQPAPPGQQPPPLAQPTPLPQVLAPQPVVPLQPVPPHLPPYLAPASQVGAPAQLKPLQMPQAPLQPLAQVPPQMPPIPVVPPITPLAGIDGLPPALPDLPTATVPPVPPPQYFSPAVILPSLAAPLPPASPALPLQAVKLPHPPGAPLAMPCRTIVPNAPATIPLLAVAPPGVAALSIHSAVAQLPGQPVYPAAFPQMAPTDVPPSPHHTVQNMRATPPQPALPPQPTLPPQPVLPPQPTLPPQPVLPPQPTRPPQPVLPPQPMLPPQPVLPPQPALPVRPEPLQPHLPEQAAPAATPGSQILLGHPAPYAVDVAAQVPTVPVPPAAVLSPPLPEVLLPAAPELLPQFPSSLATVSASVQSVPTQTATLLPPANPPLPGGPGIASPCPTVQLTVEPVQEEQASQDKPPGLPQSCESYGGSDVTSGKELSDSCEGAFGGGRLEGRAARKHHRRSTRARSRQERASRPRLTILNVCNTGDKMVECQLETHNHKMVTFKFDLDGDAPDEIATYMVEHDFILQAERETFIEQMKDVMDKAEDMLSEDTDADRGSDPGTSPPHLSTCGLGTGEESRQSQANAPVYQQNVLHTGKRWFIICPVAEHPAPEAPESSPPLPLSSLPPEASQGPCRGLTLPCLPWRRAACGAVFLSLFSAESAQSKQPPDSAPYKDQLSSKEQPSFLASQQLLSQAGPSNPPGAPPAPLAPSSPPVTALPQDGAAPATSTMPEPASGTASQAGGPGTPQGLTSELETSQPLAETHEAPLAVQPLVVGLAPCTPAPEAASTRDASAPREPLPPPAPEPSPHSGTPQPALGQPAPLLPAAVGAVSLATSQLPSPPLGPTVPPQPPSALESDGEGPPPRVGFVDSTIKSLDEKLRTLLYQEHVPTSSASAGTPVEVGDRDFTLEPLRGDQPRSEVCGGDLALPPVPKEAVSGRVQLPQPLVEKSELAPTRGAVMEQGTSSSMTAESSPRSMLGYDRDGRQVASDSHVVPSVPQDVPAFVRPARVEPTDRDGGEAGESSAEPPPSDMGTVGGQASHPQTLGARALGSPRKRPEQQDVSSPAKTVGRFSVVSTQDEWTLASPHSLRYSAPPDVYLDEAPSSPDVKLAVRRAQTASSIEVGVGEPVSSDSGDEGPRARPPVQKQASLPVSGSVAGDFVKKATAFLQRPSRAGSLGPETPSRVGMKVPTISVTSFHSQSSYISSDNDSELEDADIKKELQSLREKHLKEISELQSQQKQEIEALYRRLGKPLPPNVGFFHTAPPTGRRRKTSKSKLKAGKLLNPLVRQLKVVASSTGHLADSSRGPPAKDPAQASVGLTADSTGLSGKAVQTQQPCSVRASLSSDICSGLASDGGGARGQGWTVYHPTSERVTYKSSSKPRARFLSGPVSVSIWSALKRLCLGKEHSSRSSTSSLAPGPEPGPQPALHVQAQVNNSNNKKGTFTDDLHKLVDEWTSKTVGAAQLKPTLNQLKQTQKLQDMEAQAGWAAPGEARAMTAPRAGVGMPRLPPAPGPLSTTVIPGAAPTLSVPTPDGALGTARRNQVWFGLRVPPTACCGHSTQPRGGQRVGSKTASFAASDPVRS
Serine/threonine-protein kinase WNK3 (Homo sapiens), sequence (Q9BYP7 whole entry): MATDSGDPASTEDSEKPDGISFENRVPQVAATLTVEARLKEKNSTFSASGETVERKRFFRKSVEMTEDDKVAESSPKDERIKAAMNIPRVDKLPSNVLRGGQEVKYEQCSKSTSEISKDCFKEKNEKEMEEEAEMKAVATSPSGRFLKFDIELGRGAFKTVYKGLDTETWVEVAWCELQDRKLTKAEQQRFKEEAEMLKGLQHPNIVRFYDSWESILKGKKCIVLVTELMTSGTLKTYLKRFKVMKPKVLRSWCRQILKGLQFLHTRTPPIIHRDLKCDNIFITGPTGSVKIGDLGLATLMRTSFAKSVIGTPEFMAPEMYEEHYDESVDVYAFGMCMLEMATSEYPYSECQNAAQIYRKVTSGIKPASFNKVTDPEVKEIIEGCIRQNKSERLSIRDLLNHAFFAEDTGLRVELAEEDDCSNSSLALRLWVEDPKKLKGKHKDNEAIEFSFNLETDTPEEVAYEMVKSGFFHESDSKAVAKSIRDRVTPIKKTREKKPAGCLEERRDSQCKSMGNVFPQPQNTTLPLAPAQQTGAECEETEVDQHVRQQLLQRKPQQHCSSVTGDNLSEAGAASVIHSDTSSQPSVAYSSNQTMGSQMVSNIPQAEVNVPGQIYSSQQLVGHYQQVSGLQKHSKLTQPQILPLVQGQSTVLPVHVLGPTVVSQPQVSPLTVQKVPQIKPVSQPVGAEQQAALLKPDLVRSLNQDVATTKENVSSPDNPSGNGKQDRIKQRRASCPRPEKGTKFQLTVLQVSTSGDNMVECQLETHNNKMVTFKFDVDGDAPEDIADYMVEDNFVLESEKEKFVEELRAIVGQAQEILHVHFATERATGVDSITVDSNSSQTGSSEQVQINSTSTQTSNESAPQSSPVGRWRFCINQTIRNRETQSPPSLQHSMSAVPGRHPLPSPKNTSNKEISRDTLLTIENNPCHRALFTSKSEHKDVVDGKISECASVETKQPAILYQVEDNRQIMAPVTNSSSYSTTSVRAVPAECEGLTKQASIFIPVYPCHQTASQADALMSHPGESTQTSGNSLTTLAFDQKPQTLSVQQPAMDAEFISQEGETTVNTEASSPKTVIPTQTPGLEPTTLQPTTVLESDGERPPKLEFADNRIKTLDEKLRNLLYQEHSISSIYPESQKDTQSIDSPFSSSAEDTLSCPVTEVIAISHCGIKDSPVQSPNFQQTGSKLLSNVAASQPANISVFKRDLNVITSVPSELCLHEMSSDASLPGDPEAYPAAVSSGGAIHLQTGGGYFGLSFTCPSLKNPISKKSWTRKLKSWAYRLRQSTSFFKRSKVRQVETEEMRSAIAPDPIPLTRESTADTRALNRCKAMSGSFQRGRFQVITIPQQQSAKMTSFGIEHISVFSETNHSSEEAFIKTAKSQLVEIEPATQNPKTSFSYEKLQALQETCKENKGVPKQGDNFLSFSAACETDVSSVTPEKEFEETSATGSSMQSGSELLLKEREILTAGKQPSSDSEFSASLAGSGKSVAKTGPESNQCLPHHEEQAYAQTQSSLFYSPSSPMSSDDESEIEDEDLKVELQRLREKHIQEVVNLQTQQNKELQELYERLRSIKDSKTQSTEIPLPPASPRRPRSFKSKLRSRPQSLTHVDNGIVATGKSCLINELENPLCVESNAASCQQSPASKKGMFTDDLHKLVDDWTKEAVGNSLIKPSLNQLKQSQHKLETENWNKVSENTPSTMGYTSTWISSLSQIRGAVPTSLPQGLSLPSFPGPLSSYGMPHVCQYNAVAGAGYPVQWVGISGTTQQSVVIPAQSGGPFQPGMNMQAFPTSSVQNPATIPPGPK
Death-associated protein kinase 3 (Homo sapiens), sequence (O43293 whole entry, looked up): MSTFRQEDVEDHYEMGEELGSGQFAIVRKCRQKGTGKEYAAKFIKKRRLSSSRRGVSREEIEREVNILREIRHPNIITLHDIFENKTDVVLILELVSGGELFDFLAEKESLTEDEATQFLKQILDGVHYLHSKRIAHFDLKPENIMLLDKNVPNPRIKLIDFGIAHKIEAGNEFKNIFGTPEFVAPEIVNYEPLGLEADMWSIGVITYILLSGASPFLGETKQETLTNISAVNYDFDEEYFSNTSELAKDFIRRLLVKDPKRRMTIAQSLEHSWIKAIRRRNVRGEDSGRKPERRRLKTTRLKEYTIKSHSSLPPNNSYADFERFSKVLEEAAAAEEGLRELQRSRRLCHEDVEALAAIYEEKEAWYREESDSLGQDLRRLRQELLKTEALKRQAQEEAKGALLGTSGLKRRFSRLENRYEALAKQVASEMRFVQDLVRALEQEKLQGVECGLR
Tyrosine-protein kinase Yes (Homo sapiens), sequence (P07947 2-543 limits assumed): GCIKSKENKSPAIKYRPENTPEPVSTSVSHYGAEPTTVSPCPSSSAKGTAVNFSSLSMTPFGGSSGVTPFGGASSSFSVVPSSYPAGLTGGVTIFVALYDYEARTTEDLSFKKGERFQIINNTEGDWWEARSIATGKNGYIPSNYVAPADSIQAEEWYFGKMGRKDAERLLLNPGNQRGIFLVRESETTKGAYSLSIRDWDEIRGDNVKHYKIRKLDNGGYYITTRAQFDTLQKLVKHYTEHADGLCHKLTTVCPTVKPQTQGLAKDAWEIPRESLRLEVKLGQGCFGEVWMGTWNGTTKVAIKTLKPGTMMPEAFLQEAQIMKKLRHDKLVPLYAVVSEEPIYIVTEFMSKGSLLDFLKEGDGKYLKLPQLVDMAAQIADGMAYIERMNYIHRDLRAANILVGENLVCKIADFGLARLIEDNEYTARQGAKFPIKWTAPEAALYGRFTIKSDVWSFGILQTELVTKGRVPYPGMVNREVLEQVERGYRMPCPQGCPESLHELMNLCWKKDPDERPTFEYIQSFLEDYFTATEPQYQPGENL

In general, residual activity refers to the signal under treatment as a percentage of the control signal. Regarding `CCOc1nc(NC(=O)Cc2cc(OC)ccc2OC)cc(N)c1C#N`, the residual activity in test [1] came out at 73%; in test [2], 74%; in test [3], 80%; in test [4], 124%; in [5], 80%.

Take `COc1cc2ncnc(Nc3cccc(Cl)c3)c2cc1OC`: the residual activity in test [6] was 30%; in test [7] it was 3%; in test [8], 103%; in test [9] it was 89%; in [10], 101%; in test [3], 72%. In addition, the residual activity in [11] was found to be 103%; in test [12], 107%; in [13], 58%; in test [14] it was 29%.

As for `Cc1cc(C)c(/C=C2\C(=O)Nc3ccccc32)[nH]1`, the residual activity in test [15] came to 82%; in test [3] it was 103%; in test [11] it was 11%; in [12], 1%; in test [16] it was 105%.

Take `COc1ccc(CNC(=O)Nc2ncc([N+](=O)[O-])s2)cc1`: the residual activity in test [15] was 70%; in test [6], 10%; in [7], 13%; in [8] it was 100%; in test [2], 78%; in [3], 72%. In addition, the residual activity came out at 60% in [13] and 38% in test [14].

Turning to `O=C1NC(=O)C(c2c[nH]c3ccccc23)=C1c1c[nH]c2ccccc12`, the residual activity in test [15] amounted to 82%; in test [6], 100%; in test [7] it was 36%; in test [3] it was 57%; in test [13] it was 98%; in test [14], 76%.

For `O=C(Nc1ccc(Cl)cc1)c1ccccc1NCc1ccncc1`, the residual activity is 117% in [6]; 75% in test [7]; 41% in test [2]; 9% in test [3]; 17% in test [11]; -1% in test [12]. Moreover, the residual activity came to 78% in [13] and 69% in [5].

Consider `NCCNc1ncc(C(N)=O)c(Nc2cccc(C(F)(F)F)c2)n1`, for which the residual activity in [15] was found to be 80%; in test [6] it was 64%; in test [7] it was 3%; in test [11], 112%; in test [12] it was 105%; in [13], 70%. The figures for the residual activity in [14], in test [17] and in test [4] were 43%, 104% and 117%, respectively.

With `COc1ccc(COc2ccc(Cc3cnc(N)nc3N)cc2OC)cc1`, the residual activity was determined as 75% in test [15], 116% in test [17], 119% in test [18] and 120% in test [4].

Consider `Nc1ncnc2[nH]nc(Nc3ccc(F)cc3)c12`, for which the residual activity in test [19] was 101% (inactive); in test [6], 93%; in test [7] it was 21%; in test [8], 99%; in test [9], 116%; in test [10] it was 107%. Besides, the residual activity in test [2] turned out to be 56%; in [3], 16%; in [11] it was 106%; in test [12], 106%; in test [13] it was 100%; in [14], 54%. The residual activity in [17] worked out at 98%; in test [18], 90%; in test [4], 91%; in test [5] it was 95%.

For `COc1ccc(-c2cnc3c(-c4ccsc4)cnn3c2)cc1`, the residual activity in test [8] was 122%; in test [2], 86%; in test [3] it was 97%; in test [11], 100%; in [12], 85%; in [13], 77%. In addition, in test [5], the residual activity was 90%.

As for `CCCCc1c(-c2ccc(O)cc2)[nH]c2nccnc12`, the residual activity is 56% in test [6]; 51% in [7]; 99% in [10]; 84% in [2]; 71% in [3]; 98% in test [11]. Besides, the residual activity in test [12] stood at 77%; in test [13], 61%; in test [14], 22%; in test [5], 96%.

Regarding `CSc1nc(-c2ccc(F)cc2)c(-c2ccnc(NC(C)c3ccccc3)c2)[nH]1` (stereo unspecified), the residual activity in test [19] was 96% (inactive); in test [1], 94%; in [6], 99%; in [7] it was 63%; in test [9] it was 84%; in test [2], 89%. Also, the residual activity is 65% in test [3]; 129% in test [13]; 100% in test [14]; 91% in test [4]; 84% in test [5].

With `Nc1n[nH]c2nc3ccccc3nc12`, the residual activity in [15] is 94%; in [9], 99%; in test [10], 94%; in test [2], 93%; in [3], 69%; in test [14], 83%. Further, the residual activity in [17] was found to be 80%; in test [18], 84%.

On to `O=C(NC(NC(=S)Nc1ccc(F)c([N+](=O)[O-])c1)C(Cl)(Cl)Cl)C(c1ccccc1)c1ccccc1` (stereo unspecified), for which the residual activity in test [15] came to 95%; in test [7], 100%; in [8], 126%; in [9], 96%; in [10], 100%; in test [2], 92%. In addition, the residual activity is 98% in test [13]; 83% in test [14]; 102% in [17]; 92% in [18]; 88% in test [4]; 78% in test [5].

Consider `O=c1c(-c2ccc(F)cc2)c(-c2ccncc2)[nH]n1-c1ccc(Cl)cc1`, for which the residual activity in test [1] stood at 102%; in [8] it was 127%; in [9], 101%; in test [2], 33%; in test [3], 6%; in test [14], 79%. Also, the residual activity in test [4] is 125%; in test [5], 70%.

In the case of `O=S(=O)(NCCNC/C=C/c1ccc(Br)cc1)c1cccc2cnccc12`, the residual activity in test [6] worked out at 116%; in test [5], 62%.

Regarding `O=C1Nc2ccc(Cl)cc2/C1=C/c1cc(Cl)c(O)c(Cl)c1`, the residual activity in test [19] is 100% (inactive); in test [1], 80%; in test [6] it was 96%; in [7] it was 54%; in test [8], 96%; in test [9], 77%. The residual activity was 78% in test [10]; 2% in [2]; -2% in test [3]; 21% in test [11]; 6% in test [12]; 84% in test [13]. The residual activity was 65% in test [14]; 51% in test [17]; 64% in test [18]; 112% in test [4]; 75% in test [5].

Consider `Fc1ccc(-c2nc3n(c2-c2ccncc2)CCS3)cc1`, for which the residual activity in test [15] stood at 97%; in [6], 131%; in test [7], 91%; in test [8], 127%; in [2], 64%; in [3], 28%. In [18], the residual activity is 87%.

Take `CN([C@@H](Cc1ccc(OS(=O)(=O)c2cccc3cnccc23)cc1)C(=O)N1CCN(c2ccccc2)CC1)S(=O)(=O)c1cccc2cnccc12`: the residual activity in test [19] was 100% (inactive); in [1] it was 99%; in test [13], 100%; in test [14], 71%; in test [4], 81%.

Turning to `O=C1NC(=O)C(c2cn(CCCO)c3ncccc23)=C1c1cnccn1`, the residual activity was 99% (inactive) in test [19]; 90% in test [1]; 95% in [9]; 83% in [10]; 91% in test [2]; 78% in [3]. The results for the residual activity in test [4] and in test [5] were 119% and 84%, respectively.
